This note sets out measurements from the supplement of paper PMC10849652.

Targets with a hit are over-represented here; the source holds about 8,800 in all. About 0.5% of all pairs of compound and target were hits. Unmarked numbers belong to inactive results.

UniProt Q9BTE3, sequence (Q9BTE3 whole entry, looked up): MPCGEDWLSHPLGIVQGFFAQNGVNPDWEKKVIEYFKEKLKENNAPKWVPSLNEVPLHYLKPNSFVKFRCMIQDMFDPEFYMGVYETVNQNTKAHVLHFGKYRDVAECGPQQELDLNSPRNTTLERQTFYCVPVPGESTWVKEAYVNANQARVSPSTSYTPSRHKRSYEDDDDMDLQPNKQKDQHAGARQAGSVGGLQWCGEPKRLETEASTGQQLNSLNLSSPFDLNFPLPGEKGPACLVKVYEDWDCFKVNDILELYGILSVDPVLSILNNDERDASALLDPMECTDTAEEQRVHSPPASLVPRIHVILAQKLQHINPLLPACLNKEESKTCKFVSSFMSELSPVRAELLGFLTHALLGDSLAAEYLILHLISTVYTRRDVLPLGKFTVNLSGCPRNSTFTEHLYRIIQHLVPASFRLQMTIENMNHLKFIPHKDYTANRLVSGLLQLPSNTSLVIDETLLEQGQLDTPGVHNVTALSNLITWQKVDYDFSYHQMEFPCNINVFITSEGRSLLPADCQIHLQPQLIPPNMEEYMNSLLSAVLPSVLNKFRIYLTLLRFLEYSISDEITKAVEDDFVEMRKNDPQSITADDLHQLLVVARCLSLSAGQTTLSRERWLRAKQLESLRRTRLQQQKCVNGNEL
UniProt Q15013, sequence (Q15013 whole entry, looked up): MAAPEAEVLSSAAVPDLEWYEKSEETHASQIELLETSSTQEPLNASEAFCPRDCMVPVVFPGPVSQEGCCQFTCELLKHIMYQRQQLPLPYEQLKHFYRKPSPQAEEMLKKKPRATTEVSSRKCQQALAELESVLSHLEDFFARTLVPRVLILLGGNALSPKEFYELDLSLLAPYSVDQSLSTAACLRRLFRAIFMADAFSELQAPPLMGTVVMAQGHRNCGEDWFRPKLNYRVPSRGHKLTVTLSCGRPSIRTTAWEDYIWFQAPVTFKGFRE
UniProt Q9GZY8, sequence (Q9GZY8 whole entry, looked up): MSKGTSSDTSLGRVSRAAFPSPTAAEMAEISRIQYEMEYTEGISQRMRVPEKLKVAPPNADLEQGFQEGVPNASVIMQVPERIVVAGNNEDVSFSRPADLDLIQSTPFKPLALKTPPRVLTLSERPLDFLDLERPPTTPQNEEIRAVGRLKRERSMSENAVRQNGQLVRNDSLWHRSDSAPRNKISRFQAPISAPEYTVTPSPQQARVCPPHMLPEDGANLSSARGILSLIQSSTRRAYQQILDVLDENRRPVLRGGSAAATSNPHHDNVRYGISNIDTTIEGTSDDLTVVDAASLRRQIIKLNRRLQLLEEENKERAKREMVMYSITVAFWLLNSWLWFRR
UniProt Q16644, sequence (Q16644 whole entry, looked up): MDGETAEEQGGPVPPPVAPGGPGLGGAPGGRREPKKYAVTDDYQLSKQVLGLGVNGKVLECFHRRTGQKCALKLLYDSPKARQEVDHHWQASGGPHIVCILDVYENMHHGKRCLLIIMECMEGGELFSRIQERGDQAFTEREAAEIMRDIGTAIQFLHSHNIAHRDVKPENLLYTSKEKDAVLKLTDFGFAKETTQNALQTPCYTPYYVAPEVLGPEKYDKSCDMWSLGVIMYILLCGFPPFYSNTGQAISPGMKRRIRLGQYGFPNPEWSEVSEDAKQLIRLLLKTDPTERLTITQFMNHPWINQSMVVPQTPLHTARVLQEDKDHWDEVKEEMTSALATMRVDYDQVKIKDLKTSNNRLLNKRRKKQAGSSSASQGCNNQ
UniProt Q15334, sequence (Q15334 whole entry, looked up): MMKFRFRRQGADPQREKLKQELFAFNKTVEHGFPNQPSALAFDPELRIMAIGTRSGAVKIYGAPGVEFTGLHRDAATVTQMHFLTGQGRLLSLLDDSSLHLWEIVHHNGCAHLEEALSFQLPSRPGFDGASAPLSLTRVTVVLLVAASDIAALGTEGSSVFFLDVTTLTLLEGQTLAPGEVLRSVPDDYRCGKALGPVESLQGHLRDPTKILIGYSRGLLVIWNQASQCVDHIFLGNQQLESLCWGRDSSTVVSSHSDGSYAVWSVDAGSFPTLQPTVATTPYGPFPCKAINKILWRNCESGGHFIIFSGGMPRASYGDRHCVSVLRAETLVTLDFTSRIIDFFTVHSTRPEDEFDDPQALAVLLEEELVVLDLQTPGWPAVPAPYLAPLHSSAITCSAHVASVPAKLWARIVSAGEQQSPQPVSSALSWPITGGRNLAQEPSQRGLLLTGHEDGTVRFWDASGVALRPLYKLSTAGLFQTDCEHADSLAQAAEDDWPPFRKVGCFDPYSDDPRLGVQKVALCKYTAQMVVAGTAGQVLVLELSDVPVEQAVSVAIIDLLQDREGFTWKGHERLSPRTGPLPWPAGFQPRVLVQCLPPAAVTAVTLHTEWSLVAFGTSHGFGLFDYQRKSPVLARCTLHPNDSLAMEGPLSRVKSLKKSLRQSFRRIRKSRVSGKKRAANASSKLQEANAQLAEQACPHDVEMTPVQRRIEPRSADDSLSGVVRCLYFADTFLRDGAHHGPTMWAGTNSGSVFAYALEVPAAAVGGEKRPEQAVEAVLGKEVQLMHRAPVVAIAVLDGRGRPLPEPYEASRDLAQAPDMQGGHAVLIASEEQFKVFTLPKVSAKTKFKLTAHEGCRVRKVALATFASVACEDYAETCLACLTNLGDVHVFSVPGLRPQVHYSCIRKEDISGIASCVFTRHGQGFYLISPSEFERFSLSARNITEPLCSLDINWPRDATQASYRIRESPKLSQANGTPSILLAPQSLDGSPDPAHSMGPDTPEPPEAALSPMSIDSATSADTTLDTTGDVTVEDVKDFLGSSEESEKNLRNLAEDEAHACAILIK
UniProt Q9H089, sequence (Q9H089 whole entry, looked up): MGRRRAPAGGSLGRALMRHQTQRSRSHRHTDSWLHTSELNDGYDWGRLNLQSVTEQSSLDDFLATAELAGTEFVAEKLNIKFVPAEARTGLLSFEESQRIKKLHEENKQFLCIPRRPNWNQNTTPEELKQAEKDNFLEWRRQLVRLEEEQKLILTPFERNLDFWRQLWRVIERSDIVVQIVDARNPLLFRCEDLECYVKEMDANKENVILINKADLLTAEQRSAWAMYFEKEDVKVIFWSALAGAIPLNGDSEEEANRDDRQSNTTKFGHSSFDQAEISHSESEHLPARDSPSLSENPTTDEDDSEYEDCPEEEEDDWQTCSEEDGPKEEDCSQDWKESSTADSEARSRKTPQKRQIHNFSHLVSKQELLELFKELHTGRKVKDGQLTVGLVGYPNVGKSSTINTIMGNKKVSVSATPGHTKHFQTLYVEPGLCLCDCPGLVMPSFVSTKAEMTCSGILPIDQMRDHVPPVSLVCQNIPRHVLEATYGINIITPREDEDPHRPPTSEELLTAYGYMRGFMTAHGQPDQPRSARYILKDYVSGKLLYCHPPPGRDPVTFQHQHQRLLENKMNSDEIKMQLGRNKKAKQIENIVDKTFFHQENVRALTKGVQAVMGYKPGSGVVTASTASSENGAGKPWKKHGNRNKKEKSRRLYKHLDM
UniProt Q9BQ69, sequence (Q9BQ69 whole entry, looked up): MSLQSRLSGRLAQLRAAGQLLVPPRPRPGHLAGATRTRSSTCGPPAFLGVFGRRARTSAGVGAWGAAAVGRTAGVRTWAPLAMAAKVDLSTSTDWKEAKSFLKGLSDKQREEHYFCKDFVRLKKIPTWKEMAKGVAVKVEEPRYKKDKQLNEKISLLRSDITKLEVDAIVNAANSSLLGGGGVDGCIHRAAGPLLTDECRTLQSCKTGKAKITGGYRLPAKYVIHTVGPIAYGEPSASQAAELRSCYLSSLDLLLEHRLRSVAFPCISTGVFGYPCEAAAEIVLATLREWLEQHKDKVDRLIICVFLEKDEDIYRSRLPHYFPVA
UniProt Q09328, sequence (Q09328 whole entry, looked up): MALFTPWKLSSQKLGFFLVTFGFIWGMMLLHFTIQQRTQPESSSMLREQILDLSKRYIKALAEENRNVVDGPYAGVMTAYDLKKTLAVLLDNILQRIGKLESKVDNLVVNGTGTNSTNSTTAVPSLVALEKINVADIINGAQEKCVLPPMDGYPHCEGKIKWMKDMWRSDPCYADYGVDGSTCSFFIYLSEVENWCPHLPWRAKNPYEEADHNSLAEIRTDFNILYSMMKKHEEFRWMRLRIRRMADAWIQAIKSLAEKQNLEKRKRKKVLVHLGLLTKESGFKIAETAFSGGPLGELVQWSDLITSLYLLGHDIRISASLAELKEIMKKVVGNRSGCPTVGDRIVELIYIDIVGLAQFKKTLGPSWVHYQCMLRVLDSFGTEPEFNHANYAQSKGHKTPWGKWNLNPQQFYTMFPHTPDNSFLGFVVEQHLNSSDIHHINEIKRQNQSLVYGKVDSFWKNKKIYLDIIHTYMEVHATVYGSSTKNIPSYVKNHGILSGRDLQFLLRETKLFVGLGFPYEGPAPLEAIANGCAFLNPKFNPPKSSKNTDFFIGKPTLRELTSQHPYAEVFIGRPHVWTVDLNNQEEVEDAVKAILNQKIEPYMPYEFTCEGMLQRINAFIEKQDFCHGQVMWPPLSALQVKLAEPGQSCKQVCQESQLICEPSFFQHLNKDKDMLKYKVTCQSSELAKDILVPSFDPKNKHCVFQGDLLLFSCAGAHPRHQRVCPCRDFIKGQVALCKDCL
UniProt Q9NZL9, sequence (Q9NZL9 whole entry, looked up): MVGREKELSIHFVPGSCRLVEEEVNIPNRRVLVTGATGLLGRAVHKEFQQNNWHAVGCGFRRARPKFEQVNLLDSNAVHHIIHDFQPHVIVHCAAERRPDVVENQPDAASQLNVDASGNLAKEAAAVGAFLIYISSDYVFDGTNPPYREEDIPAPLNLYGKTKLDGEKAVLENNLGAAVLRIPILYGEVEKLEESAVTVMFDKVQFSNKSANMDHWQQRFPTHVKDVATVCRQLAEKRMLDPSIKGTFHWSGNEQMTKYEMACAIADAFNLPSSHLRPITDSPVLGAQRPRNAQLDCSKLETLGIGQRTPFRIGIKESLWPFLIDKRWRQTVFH
UniProt P10620, sequence (P10620 whole entry, looked up): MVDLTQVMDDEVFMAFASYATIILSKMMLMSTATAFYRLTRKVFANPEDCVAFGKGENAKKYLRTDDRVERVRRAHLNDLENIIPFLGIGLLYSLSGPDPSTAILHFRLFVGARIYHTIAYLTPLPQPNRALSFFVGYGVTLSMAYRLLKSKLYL

Compound in the first experiment: CNC(=O)C1=CC=CC=C1NC2=NC(=NC=C2Cl)NC3=C(C=C(C=C3)N4CCOCC4)OC
Briefly: log2 fold change, soluble protein after heating vs DMSO (PISA); higher = thermal stabilisation; K562 lysate, 10 uM; active = over 0.2 and 3.5 SD of the protein, either way, in both replicates (recomputed). Put shortly: (§1)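 Log-two fold change in thermal stability relative to solvent controls is reported from duplicates. For each sample, crude K562 extract from dounce-homogenised pellets in PBS pH 7.4 with 1 mM MgCl2, at 1 mg/mL protein, was treated with 10 μM compound for 30 min. Aliquots heated for 3 min across 48°C-58°C were pooled, brought to 0.5% NP-40 at 4°C and cleared at 21,000xg for 90 min. The supernatant was quantified by TMTpro 16plex LC-MS/MS with channel sums equalised.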
On to LARS2 (UniProt Q15031), for which the log2 fold change is -0.047.
On the same count and under the same terms, the value for LYSMD3 (UniProt Q7Z3D4) was -0.045; that for MARK3 (UniProt P27448) was -0.188; that for MAP2K2 (UniProt P36507) was 0.198.
Same read-out and setting: in the case of MAD2L1BP isoform 3 (UniProt Q15013) it was 0.088.
Same read-out and setting: in the case of MOCS1 isoform 8 (UniProt Q9NZB8) it was 0.002; in that of LRRC40 (UniProt Q9H9A6), 0.019.
As to MPZL1 (UniProt O95297), the log2 fold change is -0.014.
On the same count and under the same terms, the value for MON2 isoform 5 (UniProt Q7Z3U7) was 0.018; that for LLGL1 (UniProt Q15334) was 0.032.
On the same count and under the same terms, in the case of MRPL10 isoform 2 (UniProt Q7Z7H8) it was -0.035.
For LIMS1 isoform 3 (UniProt P48059), the log2 fold change is 0.017.
The same measure, in the same setting: the value for MED12 isoform 2 (UniProt Q93074) was -0.02; that for METTL7A (UniProt Q9H8H3) was 0.003; that for MED17 (UniProt Q9NVC6) was 0.025.
Still for that read-out and setting: the value for LSM8 (UniProt O95777) was 0.007; that for MFF isoform 2 (UniProt Q9GZY8) was -0.052.
On the same count and under the same terms, in the case of LARS (UniProt Q9P2J5) it was 0.006; in that of MAPK9 (UniProt P45984), 0.44 (active).
As to MED13L (UniProt Q71F56), the log2 fold change was 0.016.
The same measure, in the same setting: in the case of MACROD1 (UniProt Q9BQ69) it was 0.012; in that of MRPL46 (UniProt Q9H2W6), 0.28.
For the target MGST1 (UniProt P10620), the log2 fold change was 0.07.
Still for that read-out and setting: in the case of MGAT5 (UniProt Q09328) it was -0.011; in that of MAT2B (UniProt Q9NZL9), -0.013.
The same measure, in the same setting: in the case of MCMBP (UniProt Q9BTE3) it was 0.029; in that of MICB, A0A140T979, -0.09.
With LSS (UniProt P48449), the log2 fold change was -0.03.
On the same count and under the same terms, in the case of MORF4L1 isoform 2 (UniProt Q9UBU8) it was -0.001; in that of MAPKAPK3 (UniProt Q16644), 0.015; in that of KPNA4 (UniProt O00629), 0.014.
For LIG3 (UniProt P49916), the log2 fold change is 0.007.
The same measure, in the same setting: the value for MAP4 (UniProt E7EVA0) was 0; that for MLST8 (UniProt Q9BVC4) was -0.059.
Same read-out and setting: in the case of LSG1 (UniProt Q9H089) it was -0.046; in that of MPP1 (UniProt Q00013), -0.007.
Still for that read-out and setting: in the case of LRWD1 (UniProt Q9UFC0) it was -0.049.
MBD2 (UniProt Q9UBB5): the log2 fold change was 0.001.
Still for that read-out and setting: in the case of MCU (UniProt Q8NE86) it was 0.026.

Compound in the next experiment: CNC(=O)c1ccc(Nc2ncc(C(F)(F)F)c(NCc3nccnc3N(C)S(C)(=O)=O)n2)cc1 [defactinib]
Described as above. The method, boiled down:
as §1
As for LARS2 (UniProt Q15031), the log2 fold change is 0.013.
On the same count and under the same terms, the value for LYSMD3 (UniProt Q7Z3D4) was -0.062.
On the same count and under the same terms, in the case of MARK3 (UniProt P27448) it was -0.158.
For MAP2K2 (UniProt P36507), the log2 fold change was 0.036.
Take MAD2L1BP isoform 3 (UniProt Q15013): the log2 fold change was 0.068.
With MOCS1 isoform 8 (UniProt Q9NZB8), the log2 fold change is 0.113.
The same measure, in the same setting: in the case of LRRC40 (UniProt Q9H9A6) it was 0.013; in that of MPZL1 (UniProt O95297), 0.01; in that of MON2 isoform 5 (UniProt Q7Z3U7), 0.023.
The same measure, in the same setting: in the case of LLGL1 (UniProt Q15334) it was -0.013; in that of MRPL10 isoform 2 (UniProt Q7Z7H8), 0.023; in that of LIMS1 isoform 3 (UniProt P48059), 0.048.
On the same count and under the same terms, in the case of MED12 isoform 2 (UniProt Q93074) it was 0.029.
Consider METTL7A (UniProt Q9H8H3), for which the log2 fold change is 0.011.
On the same count and under the same terms, the value for MED17 (UniProt Q9NVC6) was -0.035.
LSM8 (UniProt O95777): the log2 fold change is 0.048.
Regarding MFF isoform 2 (UniProt Q9GZY8), the log2 fold change was 0.027.
LARS (UniProt Q9P2J5): the log2 fold change is 0.023.
On the same count and under the same terms, in the case of MAPK9 (UniProt P45984) it was 0.056; in that of MED13L (UniProt Q71F56), -0.011.
Same read-out and setting: in the case of MACROD1 (UniProt Q9BQ69) it was 0.039; in that of MRPL46 (UniProt Q9H2W6), 0.051.
Still for that read-out and setting: the value for MGST1 (UniProt P10620) was 0.02; that for MGAT5 (UniProt Q09328) was -0.337 (active).
In the case of MAT2B (UniProt Q9NZL9), the log2 fold change was 0.003.
The same measure, in the same setting: in the case of MCMBP (UniProt Q9BTE3) it was 0.041; in that of MICB, A0A140T979, 0.021; in that of LSS (UniProt P48449), -0.026.
On the same count and under the same terms, the value for MORF4L1 isoform 2 (UniProt Q9UBU8) was -0.005; that for MAPKAPK3 (UniProt Q16644) was 0.033; that for KPNA4 (UniProt O00629) was -0.002.
Consider LIG3 (UniProt P49916), for which the log2 fold change is 0.006.
For MAP4 (UniProt E7EVA0), the log2 fold change is 0.01.
With MLST8 (UniProt Q9BVC4), the log2 fold change was -0.023.
The same measure, in the same setting: in the case of LSG1 (UniProt Q9H089) it was 0.003.
In the case of MPP1 (UniProt Q00013), the log2 fold change was -0.002.
The same measure, in the same setting: the value for LRWD1 (UniProt Q9UFC0) was 0.059.
For MBD2 (UniProt Q9UBB5), the log2 fold change was 0.022.
Consider MCU (UniProt Q8NE86), for which the log2 fold change is 0.037.
